# Screening results deposited in PubChem by several laboratories.
# Shown are actives, neighbours in structure and some others; about 2.2% of the full set was active somewhere.
# CHT allo act: allosteric activators of human choline transporter CHT; actives 0.49% (n = 310,000); Q9GZV3; B-score at 10 µM; CHT-expressing cells, membrane potential dye, choline EC20; active compounds read high; LV-AA mutant CHT in HEK293 cells;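 active means initial fluorescence not abnormally high and integrated response B-score, plate-corrected, over 3 SD above library mean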
# Target sequence (Q9GZV3 whole entry, looked up): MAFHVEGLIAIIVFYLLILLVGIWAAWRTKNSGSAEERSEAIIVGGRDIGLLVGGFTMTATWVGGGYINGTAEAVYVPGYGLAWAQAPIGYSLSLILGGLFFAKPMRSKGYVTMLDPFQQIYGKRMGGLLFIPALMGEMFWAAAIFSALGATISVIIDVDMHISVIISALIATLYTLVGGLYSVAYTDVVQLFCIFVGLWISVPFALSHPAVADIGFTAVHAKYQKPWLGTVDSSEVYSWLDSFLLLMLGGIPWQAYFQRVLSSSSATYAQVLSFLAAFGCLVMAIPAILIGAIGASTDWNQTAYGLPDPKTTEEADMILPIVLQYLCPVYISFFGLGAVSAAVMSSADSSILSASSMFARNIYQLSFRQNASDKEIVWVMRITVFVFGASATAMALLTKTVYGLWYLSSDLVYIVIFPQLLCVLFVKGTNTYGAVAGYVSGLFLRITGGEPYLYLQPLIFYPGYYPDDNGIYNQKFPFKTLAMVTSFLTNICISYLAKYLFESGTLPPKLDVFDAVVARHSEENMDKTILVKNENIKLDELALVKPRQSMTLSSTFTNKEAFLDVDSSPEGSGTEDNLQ
# Platelet DG rel: modulates dense granule release in human platelets. human platelet-rich plasma, SFLLRN dense granule ATP release, luminescence. inhibition, %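 (compounds screened at 7.5 µM in platelet-rich plasma)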. actives 0.22% (n = 300,000);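 active means mean replicate score, as percent of positive control, at or above 50; inconclusive means mean below 50 but at least one replicate at or above 50; inactive means mean and every replicate below 50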
# CHT block: inhibitors of human choline transporter CHT; B-score at 10 µM; CHT-expressing cells, membrane potential dye, choline response; active compounds read low; AID 488975; actives 0.86% (n = 310,000);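 active means B-score over 3 SD under the library average, and starting fluorescence ratio not unusually high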;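 further: choline stimulus applied at its EC90 after an EC20 pre-addition; B-score computed on integrated fluorescence ratio after choline addition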
# VLA-4 inh: inhibition in a human VLA-4 binding assay. P13612. VLA-4 expressing cells, ligand binding flow cytometry. inhibition, % (about 7 µM as worked out from the volumes in the protocol). actives 0.2% (n = 330,000); in the data active means inhibition above about 50%
# AI-2 QS modul: modulates the Vibrio harveyi AI-2 quorum sensing system | Vibrio harveyi JMH597 AI-2 luminescence/OD600 ratio, 9 h; active compounds read low; strain lacks LuxN and CqsS sensors; 0 = neutral-control median | activity change, % at 7.5 µM | actives 0.4% (n = 300,000) | AID 2094; in the data active means activity change below about -75%, passing the limit was not always enough; inconclusive means no clear call, values can overlap the other calls;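 further: luminescence divided by OD600 gain over 9 h not by final OD600 alone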
# HIF act: HIF pathway transcriptional activation; U2OS HRE-luciferase reporter, luminescence; normalized: DMSO 0%, desferrioxamine 100%; activation, % at 7.5 µM (by protocol); actives 0.32% (n = 300,000);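 active means mean activation of at least 10% of the iron chelator positive control signal, with at least half of replicates also reaching 10%; inconclusive means mean and replicate majority disagree about reaching 10%; inactive means mean and most replicates under 10%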
# A number is an active result; n = inactive; u = inconclusive; x = not tested or not shown.
SMILES,CHT allo act,Platelet DG rel,CHT block,VLA-4 inh,AI-2 QS modul,HIF act
CCOC(=O)c1sc(NC(=S)NC(=O)C2CC2)cc1C,n,n,n,n,n,72
CCN(CC)c1ccc(/C=N/N2C(C)CCCC2C)c(O)c1 (centres undefined),n,n,n,n,n,n
Cc1cccc(CSc2nnc(CCCCCNC(=O)OC(C)(C)C)o2)c1,n,n,n,n,x,n
COc1ccc(CC(=O)Nc2cc(C)ccc2O)cc1OC,n,n,n,n,-78.0,n
Cc1ccc(OC(C)C(=O)N2CC(=O)Nc3ccccc32)cc1 (centres undefined),n,n,n,n,n,u
COc1ccccc1CNC(=O)CC12CC3CC(CC(Br)(C3)C1)C2,n,n,n,n,n,n
O=[N+]([O-])c1ccc(N=Nc2c(Cl)cc(O)cc2Cl)cc1,n,73,n,n,n,n
Cc1ccc(C(=O)CC(=O)COc2ccc(Cl)cc2)cc1,n,n,n,n,-79,n
O=C(O)c1ccc(N/N=C/c2ccc(-c3cccc(Cl)c3)o2)cc1,n,n,n,n,-94,n
COc1ccc(CCNC(=O)c2ccc3c(c2)NC(=O)C(CSCc2cc(C)ccc2C)N3)cc1OC (centres undefined),n,n,n,n,n,n
CC(NC(=O)c1cccs1)C(S)c1ccccc1 (centres undefined),n,n,n,n,n,n
Cc1ccc(C)c(N2N=C(C(=O)Nc3cccnc3)CCC2=O)c1,x,x,x,n,x,x
CN1CC(=O)N(CC(=O)Nc2ccc(SC(F)F)cc2)C1=O,n,n,n,n,-86,n
CCCCn1c(=O)c2c(O)cc(=O)oc2c2ccccc21,n,n,n,n,n,21.9
CN1C(=O)NC(c2cccc(F)c2)C2=C1CC(C)(C)CC2=O (centres undefined),n,n,n,n,n,n
CCOc1ccc(OCC(=O)Nc2nccs2)cc1,n,69,n,n,n,n
CC(=O)N1/C(=C/c2ccc(N(C)C)cc2)C(=O)c2ccccc21,x,n,x,x,n,n
CCc1cccc2c(C(=O)COC(=O)c3ccc([N+](=O)[O-])s3)c[nH]c12,n,n,n,n,-206,n
Cc1sc2ncnc(Sc3nnnn3-c3ccc(Cl)cc3)c2c1C,n,n,n,n,n,17
COC(=O)c1cc(S(=O)(=O)NCc2cccc(Br)c2)c[nH]1,n,n,n,n,n,n
CC(=O)Nc1ccc(C(=O)OCc2ccc(Cl)c(Cl)c2)cc1,n,n,n,n,-85,n
COc1ccc2c(c1)cc1n2CCN2CCCN=C12,n,n,-6.2,n,n,n
CCOC(=O)C1(C)NC(c2ccc(OC)cc2OC)C2C(=O)N(CC)C(=O)C21 (centres undefined),n,n,n,n,n,528
CN(C(=O)COC(=O)CCc1nc2ccccc2c(=O)[nH]1)C1CCS(=O)(=O)C1 (centres undefined),n,n,n,n,n,n
CCOCCc1nnc(NC(=O)CN2C(=O)c3ccccc3C2=O)s1,n,n,n,n,-89,n
SMILES,CHT allo act,Platelet DG rel,CHT block,VLA-4 inh,AI-2 QS modul,HIF act
CCOC(=O)c1cnc(-n2nc(C)cc2C)nc1NNc1nc(-c2ccccc2)cc(-c2ccccc2)n1,n,n,n,n,n,18
COCCNC(=O)CSc1nc2scc(-c3ccccc3)c2c(=O)[nH]1,n,n,n,n,n,n
O=C(Nc1ccc(N2CCCC2)cc1)c1cc(Cl)ccc1Cl,n,n,n,n,n,n
CN(CCO)c1ncnc2c1sc1nc(N3CCOCC3)c3c(c12)CCC3,n,n,n,n,n,n
Cc1ccsc1/C=N/NC(=O)c1ccc2ccccc2c1,n,n,n,n,n,n
CCOC(=O)N1CCN(Cc2nc3cc(NC(=O)CC(C)C)ccc3n2C)CC1,n,n,n,n,n,n
CC(C)CCCN1C(N(C)C)=NC[C@@H]1C,n,x,n,n,x,x
CCOc1ccc(N2C(=O)CC(Sc3nc4ccc(OCC)cc4s3)C2=O)cc1 (centres undefined),n,56,n,n,n,n
Cc1ccc(NC(=S)N(Cc2cccs2)Cc2cc3cccc(C)c3[nH]c2=O)cc1,n,n,n,n,n,888.6
CNC(=O)C(=O)Nc1ccc(C)cc1C,n,n,n,n,n,n
C=CCn1c(SCC(=O)Nc2ccc3c(c2)OCO3)nnc1-c1ccccc1OC,n,n,n,n,n,n
CCOC(=O)c1c(C)[nH]c(C)c1C(=O)COC(=O)c1ccc([N+](=O)[O-])s1,x,x,x,n,x,x
CCOC(=O)n1c(SCC(N)=O)nc2ccccc21,n,n,n,n,n,n
C#CCOCCOCCOCCNc1nc(N2CCN(C(=O)[C@H](CCC(=O)O)n3cc(CN)nn3)CC2)nc(N2CCN(C(=O)[C@H](CCCN=C(N)N)n3cc(C(N)[C@@H](C)CC)nn3)CC2)n1 (some centres undefined),x,x,x,n,x,x
CCOC(=O)c1c(C)nc2ccc(C)cn12,n,n,n,n,n,n
CN1CCN(Cc2c(C#N)c3ccccc3n2C)CC1,n,n,n,n,n,n
COc1ccc(C)cc1NC(=O)CNc1ccc(C(C)=O)cc1,n,n,n,n,n,n
O=C(N/N=C/c1cc(Cl)ccc1O)c1ccccc1Br,n,n,n,n,n,10
CS(=O)(=O)N1CCc2cc(C(=O)OCC(=O)c3ccccc3)ccc21,n,n,n,n,-77,n
O=C(O)CN1C(=O)C2C3CC(C2C1=O)C1C(c2ccc(F)cc2)c2sc(=O)[nH]c2SC31 (centres undefined),n,n,n,n,n,n
O=C(CCN1CCN(c2ccccc2)CC1)N/N=C/c1ccccc1O,n,n,n,n,n,17
Cc1c(C)c2ccc(OCC(=O)Nc3ccccn3)c(C)c2oc1=O,n,52,n,n,n,n
C/C(=N\NC(=O)c1cc(-c2cccnc2)nc2ccccc12)c1ccccc1O,n,n,n,n,n,18
COc1ccc(-c2nnc(SCc3cccc(C#N)c3)o2)cc1,n,n,n,n,n,n
Cc1ccc(OCc2cc(C(=O)NCCc3cccnc3)no2)cc1C,n,n,n,n,-84,n
SMILES,CHT allo act,Platelet DG rel,CHT block,VLA-4 inh,AI-2 QS modul,HIF act
COc1cccc(C(C(=O)NC(C)(C)C)N(Cc2ccc(F)cc2)C(=O)CCC(=O)Nc2cc(C)on2)c1OC (centres undefined),n,n,n,n,n,n
COc1ccc(CC(=O)Nc2cc(C)on2)cc1OC,n,n,n,n,n,n
CN1CCN(C2Cc3ccc(F)cc3Sc3cc(F)c(Cl)cc32)CC1 (centres undefined),n,n,n,n,n,39
O=[N+]([O-])c1ccc(SCCc2ccncc2)cc1,n,n,n,n,n,n
CCOC(=O)C1=C(C)N=c2s/c(=C/c3cccc([N+](=O)[O-])c3O)c(=O)n2C1c1ccccc1 (centres undefined),n,n,-8.02,n,n,n
Cc1ccc(S(=O)(=O)N(C)C)cc1NC(=O)C(C)OC(=O)C1CCCCC1 (centres undefined),x,x,x,n,x,x
